Measured values taken from ChEMBL document CHEMBL3988442, “University of Dundee, Small-Polar-MMV Screening Library” (2021).
“And” between values parts separate entries of the source, which are not always exact repeats. Identical values can stand only once. Out of some 34,000 compounds screened, about 290 (0.85%) showed an effect of 50% or more. The sample holds strong results, similar compounds and a random draw of the others, so the mix is not that of the screen.

System: Plasmodium falciparum
Experiment: Plasmodium falciparum sporozoite viability assay
Type: functional, organism-based
Parameters: scale not given: in the data most compounds retested in dose-response had high values

Row | Structure (SMILES) | Percent Effect | Percent Effect (10 mM as filed; unlikely as a test dose)
1 | CN(C)c1nc2c(c(=O)[nH]1)Cc1ccccc1OC2 |  | 9.66% and 16.82%
2 | CC(=O)Nc1nc2c(s1)C1(CCN(C)CC1)Nc1ccccc1S2 | 12.96% | 
3 | CSc1nccc(N2CCC(NCc3ccc4c(c3)OCO4)CC2)n1 | 4.585% | 
4 | CCOCC1CCCN(C(=O)NCc2ccc(-c3ccn[nH]3)cc2)C1 (centres undefined) | 14.81% | 
5 | Cc1ccc(CNC2CCCN(Cc3noc(C4CC4)n3)C2)s1 (centres undefined) | 14.12% | 
6 | CC[S+]([O-])CCc1nc(CC(C)C)nn1-c1ccc2c(c1)OCCO2 (centres undefined) |  | 61.59% and 54.31%
7 | COCCN(C)C(=O)Nc1cc2c(cc1SC)OCCO2 |  | -20.76% and -19.13%
8 | CC(C)N(C)[C@@H]1CCN(S(C)(=O)=O)[C@H]1Cc1ccccc1 | 3.466% | 
9 | CNc1ccc(C2CN(c3cc(C)nc(N)n3)CCO2)nc1 (centres undefined) | 20.28% | 
10 | Cc1cnc(CN(C)C2CCN(Cc3nnc(C4CC4)o3)C2)o1 (centres undefined) | 13.1% | 
11 | O=C(Cc1cn2ccsc2n1)N1CCCC(n2ccnc2)C1 (centres undefined) | 9.411% | 
12 | CCN1CCC(CNC(=O)Nc2cc(C)on2)C1 (centres undefined) | 13.21% | 
13 | Cc1nc(-c2ccncc2)ncc1C(C)NC(=O)CN1CCCC1=O (centres undefined) | -5.692% | 
14 | CN(C)CCO[C@H]1CN(Cc2ccco2)[C@@H]2COC[C@H]12.O=C(O)C(F)(F)F.O=C(O)C(F)(F)F | 12.07% | 
15 | COCc1nc(CNC2CCCc3c2cnn3C(C)(C)C)cs1 (centres undefined) |  | 80.27% and 81.73%
16 | CN1CCN(C[C@@H]2OC[C@H]3CN(CCc4ccccc4)CC[C@H]32)CC1.O=C(O)C(F)(F)F.O=C(O)C(F)(F)F.O=C(O)C(F)(F)F | 9.359% | 
17 | Cn1cc(-c2cnc(N3CCOCC3)nc2)cc1C(=O)N1CCOCC1 |  | -17.52% and -24.5% and -14.42%
18 | Cc1nn(CC(C)C)c(N(C)C)c1CNCc1cccnc1N(C)C | 0% | 
19 | c1cc(-c2cn[nH]c2)ncc1CN1CCCCC1 |  | -7.187% and -9.51%
20 | CCc1ncnc2c1CCN(S(=O)(=O)c1ccccc1)CC2 | 11.48% | 
21 | Cc1cccc(-n2c(C)cc(C(=O)N3CCn4c(C)nnc4C3)c2C)c1 |  | 50.81% and 47.19% and 51.44%
22 | CC(C)C[C@H](N)COc1cccc(F)c1Oc1cccc(Cl)c1 | 0.9974% | 

Row | Structure (SMILES) | Percent Effect | Percent Effect (10 mM as filed; unlikely as a test dose)
23 | CC(C)(C)CC1CCCN1Cc1nc(-c2ccco2)no1 (centres undefined) |  | 58.36% and 65.06%
24 | CCN1CC2(CCOCC2)c2cc(NS(=O)(=O)CC)ccc21.O=C(O)C(F)(F)F | 11.65% | 
25 | CCOC(=O)c1ccc(NC(=O)Cn2cc(I)cn2)cc1 |  | -22.37% and -20.15% and -13.35%
26 | Clc1ccc2nc(N3CCC(NCCCC4CCOC4)CC3)sc2c1 (centres undefined) |  | 74.93% and 78.72%
27 | CNC(=O)N1CC[C@H]2N(C)CC[C@@]2(C(=O)N2CCOCC2)CC1.O=C(O)C(F)(F)F | 9.37% | 
28 | CN1CCN(c2cc(CNC(=O)c3ccsc3)ccn2)CC1 | 4.114% | 
29 | Cc1cc(C2CCN(C(=O)c3cnn(C)c3)CC2)ccn1 | 2.879% | 
30 | COc1ncccc1CN1CCc2[nH]nc(C(=O)N(C)C)c2C1 | 10.07% | 
31 | CC(C)N1c2sc(-c3ccsc3)nc2CC1C(=O)NC1CCCC1 (centres undefined) |  | 80.44% and 80.12%
32 | CC(=O)Nc1ncc(S(=O)(=O)Nc2cccc(C)c2)s1 |  | -25.8% and -18.95%
33 | NC(=O)C1CN(c2ccc(Br)cn2)CCO1 (centres undefined) |  | -39.17% and -33.44%
34 | CN(C)CCN1C(=O)CC[C@@H]2[C@H]1CCN2Cc1cccc(C#N)c1.O=C(O)C(F)(F)F.O=C(O)C(F)(F)F | -0.2577% | 
35 | O=C1CCCN1CCCC(=O)N1CCCC(c2ccn[nH]2)C1 (centres undefined) | 5.64% | 
36 | CCOCC1CN(C(=O)c2cscn2)Cc2cnn(CC3CC3)c21 (centres undefined) | 11.53% | 
37 | COc1ccc(CN(C)c2ccc(-c3nccn3C)nn2)cc1OC |  | 63.95% and 77.57%
38 | Cc1noc(C)c1CCC(=O)NCC1(O)CCN(c2ccccn2)C1 (centres undefined) | 8.46% | 
39 | CC(C)(C)c1cn2nc(N3CCCC(Cn4cncn4)C3)sc2n1 (centres undefined) |  | 61.38% and 60.13% and 50.37%
40 | COc1ccccc1-n1cc(C(=O)NCCCn2nc(C)nc2C)cn1 | 3.022% | 
41 | COc1ncccc1NC(=O)C1CC1 | 5.184% | 
42 | Cc1ccn(CCC(=O)N2CCCC(Cc3cccnc3)C2)n1 (centres undefined) | 1.172% | 
43 | Cc1cccc(CN2CCCCC2c2n[nH]cc2-c2cc(C)no2)c1.Cl (centres undefined) |  | -21.49% and -8.887% and 2.992%
44 | c1cncc(OCc2nc(C3CC3)nn2-c2ccc3c(c2)OCCO3)c1 |  | 74.85% and 76.98%

Row | Structure (SMILES) | Percent Effect | Percent Effect (10 mM as filed; unlikely as a test dose)
45 | CC(C)(C)n1ncc2c1CCCC2NCc1ccc2c(c1)OCCO2 (centres undefined) |  | 101% and 99.54%
46 | O=C(c1cn(-c2ccccc2Cl)nn1)N1CCSCC1 |  | -17.97% and -41.49%
47 | COC(=O)Nc1ccc(CNc2cncc(-n3cccn3)n2)cc1 | -0.1023% | 
48 | Cc1cc(CN(C)C(=O)c2ccc(N(C)C)nc2)no1 | 3.089% | 
49 | COc1ccc(-c2noc(-c3ccc(N4CCC[C@H]4CO)nc3)n2)cc1 |  | 49.77% and 66.78% and 41.57%
50 | Cc1ccccc1-c1noc(CN2CC(n3cccn3)C2)n1 | -26.31% | 
51 | COCCNC(=O)Nc1cc2c(cc1SC)OCCO2 |  | 98.06% and 101.8% and 101.9%
52 | NC(=O)c1ccc(NC(=O)Cn2cc(I)cn2)cc1 |  | 84.67% and 86.35% and 89.46%
53 | CCOC[C@@H]1CC[C@H]2[C@H](CCN2C(=O)c2cnccn2)O1 | -3.07% | 
54 | Cc1cnn(CCC(=O)NS(=O)(=O)N2CCc3ccccc32)c1 |  | -13.26% and -21.53% and -23.4%
55 | CC(=O)c1cnc(N(C)Cc2cnc3ccccc3n2)nc1C |  | -14.78% and -20.36%
56 | COc1cc(N[C@@H](Cc2ccccc2)C(N)=O)ncn1 | 10.88% | 
57 | Cc1c[nH]nc1C1CN(Cc2cnn(-c3ccccc3C(=O)O)c2)C1 | -1.554% | 
58 | OCC1CCCN1c1cc(NCCNc2cccnn2)ncn1 (centres undefined) |  | 9.971% and -4.087%
59 | Cc1noc(CN(CCc2ccco2)Cc2cccc(C#N)c2)n1 |  | -11.78% and -9.281%
60 | CC(CN1CCC(CCO)CC1)n1cnc2ccccc21 (centres undefined) |  | -16.85% and -31%
61 | CN(C)C(=O)NCC1CC2(CO1)CN(c1nncs1)C2 (centres undefined) | 9.107% | 
62 | CC(=O)N1CCC(C(=O)c2cnn(-c3ccccc3)c2N)C1 (centres undefined) | -4.265% | 
63 | CN1CCOC(C(=O)Nc2ccc3[nH]nnc3c2)C1 (centres undefined) |  | -26.35% and -20.34%
64 | COc1ccc(S(=O)(=O)NC(=O)COC2CCCCC2)cc1C | -5.465% | 
